The subject of assay [1] is Plasmodium falciparum Sir2 (PF13_0152, Sir2A). Nature of the assay: Plasmodium falciparum Sir2A binding compounds – biochemical, small-molecule microarray, 635 nm fluorescence, primary screen (AID 1098).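 Note: score merges spot fluorescence intensity with its signal-to-noise ratio.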 As to conditions: fluorescence 635 nm, higher = more signal.
Assay [2] is described as follows: probe aDKK1 binding to arrayed compounds – biochemical, biotinylated probe, 635/667 nm fluorescence, primary screen (AID 1099).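 Note: score merges 667nm spot fluorescence with signal to noise across triplicate slides.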 As to conditions: small-molecule microarray, higher = more signal.
Assay [3] is described as follows: probe aCHRDL2 binding to arrayed compounds – biochemical, biotinylated probe, 635/667 nm fluorescence, primary screen (AID 1100). As to conditions: small-molecule microarray, higher = more signal.
The nature of assay [4]: change in splice reporter luminescence, either direction, cell-based, HEK293, spliceosome inhibition project, primary screen (AID 1101).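 Note: HEK293 cells carrying a splicing-competent luciferase reporter gene; test concentration not given here.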 The conditions noted are these: HEK293 splicing luciferase reporter, 24 h, higher = more signal, called active from +8 up or from −8 down.
For assay [5], the target named is Fibroblast growth factor 10 (Homo sapiens) (UniProt O15520). Nature of the assay: compounds binding fibroblast growth factor 10 – biochemical, small-molecule microarray, 635 nm fluorescence, primary screen (AID 1102). The conditions noted are these: FGF10 binding, fluorescence 635 nm, higher = more signal.
Assay [6] relates to glycogen synthase kinase-3 (GSK3A per assay name; protocol says GSK3B). Nature of the assay: compounds binding glycogen synthase kinase-3 – biochemical, small-molecule microarray, 635 nm fluorescence, GSK3A, primary screen (AID 1103). Note: the record names both GSK3A and GSK3B. The conditions noted are these: fluorescence 635 nm, higher = more signal.
The target in assay [7] is Epidermal growth factor receptor (Homo sapiens) (UniProt P00533). Nature of the assay: compounds binding epidermal growth factor receptor – biochemical, small-molecule microarray, 635 nm fluorescence, primary screen (AID 1104).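 Note: score merges 667 nm emission intensity with spot signal to noise over triplicate slides.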 The conditions noted are these: EGFR binding, higher = more signal.
The target of assay [8] is Follistatin-related protein 3 (Homo sapiens) (UniProt O95633). Put plainly: compounds binding follistatin-related protein 3 – biochemical, small-molecule microarray, 635 nm fluorescence, primary screen (AID 1105).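 Note: score merges emission near 667 nm and signal to noise per printed spot across three slides.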 As to conditions: FSTL3 binding, higher = more signal.
The target of assay [9] is Dickkopf-related protein 1 (Homo sapiens) (UniProt O94907). Nature of the assay: small molecules binding DKK1 protein – biochemical, small-molecule microarray, 635 nm fluorescence scan, primary screen (AID 1106).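 Note: score merges emission near 667 nm with signal to noise over three replicate slides.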 As to conditions: higher = more signal.
In assay [10] the test system is Inhibin beta A chain (activin A). Nature of the assay: small molecules binding activin A – biochemical, small-molecule microarray, 635 nm fluorescence scan, primary screen (AID 1107).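 Note: mouse activin A protein probed at 4.33 µg/mL on printed slides; score merges bound-protein fluorescence near 667 nm with spot signal-to-noise.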 As to conditions: INHBA, higher = more signal.
Assay [11] deals with Human papillomavirus type 1a protein E7 (residues 44-93). Nature of the assay: small molecules binding HPV E7 44-93 – biochemical, small-molecule microarray, residues 44-93, 635 nm fluorescence, primary screen (AID 1108).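 Note: E7 fragment applied at 1 µg/mL in TBST for 1 h at 4 C; score combines spot fluorescence with its signal to noise ratio.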 As to conditions: fluorescence 635 nm, higher = more signal.
A short description of assay [12]: hepatitis C replication reporter changes, two-sided – Huh7 cells, luciferase reporter, HCV replication inhibitor project, primary screen (AID 1109).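 Note: huh7 hepatoma cells harbouring a luciferase neomycin HCV replicon reporter; luciferase luminescence as measure of HCV replicon replication; test concentration not given here.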 The conditions noted are these: Huh7 HCV replicon luciferase reporter, 48 h; higher = more signal.
Assay [13] concerns the target Left-right determination factor 2 (Homo sapiens) (UniProt O00292). Put plainly: small molecules binding LEFTY2 protein – biochemical, small-molecule microarray, 635 nm fluorescence scan, primary screen (AID 1110). As to conditions: higher = more signal.
The target in assay [14] is Calmodulin-1 (Homo sapiens) (UniProt P0DP23). Nature of the assay: small molecules binding calmodulin-1 with EGTA – biochemical, small-molecule microarray, Cy5-labelled CALM1, profiling panel (AID 1111).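 Note: labelled calmodulin applied in Tris saline Tween buffer holding calcium plus EGTA and DTT.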 The conditions noted are these: Cy5-CALM1 binding fluorescence, higher = more signal.
For assay [15] the target is unchanged. Nature of the assay: small molecules binding Ca-loaded calmodulin-1 – biochemical, small-molecule microarray, Cy5-labelled CALM1, plus calcium, artefact control for SMM control-protein annotation, profiling panel (AID 1112).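 Note: score merges spot fluorescence with signal to noise from triplicate slides.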 The conditions noted are these: Cy5-CALM1 binding fluorescence, higher = more signal.
Assay [16] can be described thus: probe aWnt5a binding to arrayed compounds – biochemical, biotinylated probe, 635/667 nm fluorescence, primary screen (AID 1113).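 Note: score merges 667 nm fluorescence intensity with signal-to-noise per printed feature.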 As to conditions: small-molecule microarray, higher = more signal.
A short description of assay [17]: probe aShh binding to arrayed compounds – biochemical, biotinylated probe, 635/667 nm fluorescence, primary screen (AID 1114).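 Note: probe is biotin-labelled aShh protein from a stem cell growth factor screen; measures binding of labelled protein to compounds printed on the slide; score merges feature fluorescence at 667 nm with signal-to-noise.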 The conditions noted are these: small-molecule microarray, higher = more signal.
A short description of assay [18]: probe aNog binding to arrayed compounds – biochemical, biotinylated probe, 635/667 nm fluorescence, primary screen (AID 1115).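 Note: probe is biotinylated aNog protein used at 0.15 µg/mL for 1 h at 4 C; z-score combines 667 nm fluorescence of each spot with its signal to noise.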 The conditions noted are these: small-molecule microarray, higher = more signal.
Assay [19] concerns the target Torsin-1A-interacting protein 1 (Homo sapiens) (UniProt Q5JTV8). Put plainly: compound microarray binding of lysate hLAP1 – cell lysate, small-molecule microarray, COS7 lysate, 635/667 nm fluorescence, primary screen (AID 1116). As to conditions: 635 nm fluorescence, higher = more signal.
Assay [20] addresses Alpha-bungarotoxin (Bungarus multicinctus) (UniProt P60615). Put plainly: compounds binding labelled alpha-BTX control protein – biochemical, small-molecule microarray, Alexa647 label, 635/667 nm fluorescence, artefact control for SMM control protein annotation, profiling panel (AID 1117). As to conditions: alpha-BTX-A647 binding fluorescence, higher = more signal.

The source of these data is PubChem BioAssay.

Activity calls are given as the source filed them.

Chain of Dickkopf-related protein 1 (Homo sapiens) (O94907 whole entry, looked up): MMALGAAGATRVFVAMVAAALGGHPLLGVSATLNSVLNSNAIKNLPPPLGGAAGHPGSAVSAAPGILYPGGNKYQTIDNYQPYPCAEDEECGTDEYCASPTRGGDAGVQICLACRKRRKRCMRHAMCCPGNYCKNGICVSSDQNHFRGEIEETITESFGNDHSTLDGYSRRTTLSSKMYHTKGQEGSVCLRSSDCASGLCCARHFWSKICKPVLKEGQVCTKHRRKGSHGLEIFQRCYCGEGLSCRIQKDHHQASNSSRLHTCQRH
Chain of Left-right determination factor 2 (Homo sapiens) (O00292 whole entry, looked up): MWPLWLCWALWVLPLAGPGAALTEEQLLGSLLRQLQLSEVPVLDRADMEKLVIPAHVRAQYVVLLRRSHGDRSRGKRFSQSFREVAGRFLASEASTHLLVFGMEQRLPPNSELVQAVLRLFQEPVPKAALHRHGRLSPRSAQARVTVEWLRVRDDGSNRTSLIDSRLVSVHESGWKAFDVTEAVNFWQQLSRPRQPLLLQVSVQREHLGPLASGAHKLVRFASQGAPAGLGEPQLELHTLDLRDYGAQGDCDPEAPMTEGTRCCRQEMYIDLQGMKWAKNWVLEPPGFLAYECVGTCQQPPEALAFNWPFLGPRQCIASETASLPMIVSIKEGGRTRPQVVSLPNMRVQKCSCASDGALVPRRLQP
Chain of Torsin-1A-interacting protein 1 (Homo sapiens) (Q5JTV8 whole entry, looked up): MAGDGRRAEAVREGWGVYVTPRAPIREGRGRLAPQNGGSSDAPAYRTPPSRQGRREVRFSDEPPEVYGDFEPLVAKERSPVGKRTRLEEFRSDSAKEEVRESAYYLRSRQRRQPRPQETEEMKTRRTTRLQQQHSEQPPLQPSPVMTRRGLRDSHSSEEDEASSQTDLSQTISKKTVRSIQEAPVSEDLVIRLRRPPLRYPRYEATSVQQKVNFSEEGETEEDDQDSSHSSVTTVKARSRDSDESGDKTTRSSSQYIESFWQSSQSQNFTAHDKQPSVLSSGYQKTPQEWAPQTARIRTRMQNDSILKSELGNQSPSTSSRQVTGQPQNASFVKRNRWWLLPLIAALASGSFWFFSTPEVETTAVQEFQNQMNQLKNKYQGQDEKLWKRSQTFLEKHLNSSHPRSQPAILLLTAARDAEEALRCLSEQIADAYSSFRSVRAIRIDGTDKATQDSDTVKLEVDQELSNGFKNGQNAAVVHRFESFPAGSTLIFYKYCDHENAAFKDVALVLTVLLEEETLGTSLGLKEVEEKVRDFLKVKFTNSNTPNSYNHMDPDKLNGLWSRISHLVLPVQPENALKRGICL
Chain of Follistatin-related protein 3 (Homo sapiens) (O95633 whole entry, looked up): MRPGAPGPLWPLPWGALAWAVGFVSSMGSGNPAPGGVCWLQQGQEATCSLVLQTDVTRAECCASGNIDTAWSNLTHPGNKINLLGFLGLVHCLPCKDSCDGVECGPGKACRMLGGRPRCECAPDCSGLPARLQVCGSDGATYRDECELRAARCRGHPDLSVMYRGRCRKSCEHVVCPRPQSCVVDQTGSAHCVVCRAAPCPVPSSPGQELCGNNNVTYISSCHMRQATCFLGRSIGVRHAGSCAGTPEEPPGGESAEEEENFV
Chain of Fibroblast growth factor 10 (Homo sapiens) (O15520 whole entry, looked up): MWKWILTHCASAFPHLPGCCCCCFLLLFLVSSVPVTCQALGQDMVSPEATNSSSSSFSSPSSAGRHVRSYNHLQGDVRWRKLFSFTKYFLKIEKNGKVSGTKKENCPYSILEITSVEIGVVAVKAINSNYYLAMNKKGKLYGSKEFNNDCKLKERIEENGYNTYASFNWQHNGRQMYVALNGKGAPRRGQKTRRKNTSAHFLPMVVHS
Chain of Alpha-bungarotoxin (Bungarus multicinctus) (P60615 whole entry, looked up): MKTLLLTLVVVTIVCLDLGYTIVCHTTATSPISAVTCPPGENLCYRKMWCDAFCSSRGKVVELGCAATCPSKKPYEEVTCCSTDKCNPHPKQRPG
Chain of Epidermal growth factor receptor (Homo sapiens) (P00533 whole entry, looked up): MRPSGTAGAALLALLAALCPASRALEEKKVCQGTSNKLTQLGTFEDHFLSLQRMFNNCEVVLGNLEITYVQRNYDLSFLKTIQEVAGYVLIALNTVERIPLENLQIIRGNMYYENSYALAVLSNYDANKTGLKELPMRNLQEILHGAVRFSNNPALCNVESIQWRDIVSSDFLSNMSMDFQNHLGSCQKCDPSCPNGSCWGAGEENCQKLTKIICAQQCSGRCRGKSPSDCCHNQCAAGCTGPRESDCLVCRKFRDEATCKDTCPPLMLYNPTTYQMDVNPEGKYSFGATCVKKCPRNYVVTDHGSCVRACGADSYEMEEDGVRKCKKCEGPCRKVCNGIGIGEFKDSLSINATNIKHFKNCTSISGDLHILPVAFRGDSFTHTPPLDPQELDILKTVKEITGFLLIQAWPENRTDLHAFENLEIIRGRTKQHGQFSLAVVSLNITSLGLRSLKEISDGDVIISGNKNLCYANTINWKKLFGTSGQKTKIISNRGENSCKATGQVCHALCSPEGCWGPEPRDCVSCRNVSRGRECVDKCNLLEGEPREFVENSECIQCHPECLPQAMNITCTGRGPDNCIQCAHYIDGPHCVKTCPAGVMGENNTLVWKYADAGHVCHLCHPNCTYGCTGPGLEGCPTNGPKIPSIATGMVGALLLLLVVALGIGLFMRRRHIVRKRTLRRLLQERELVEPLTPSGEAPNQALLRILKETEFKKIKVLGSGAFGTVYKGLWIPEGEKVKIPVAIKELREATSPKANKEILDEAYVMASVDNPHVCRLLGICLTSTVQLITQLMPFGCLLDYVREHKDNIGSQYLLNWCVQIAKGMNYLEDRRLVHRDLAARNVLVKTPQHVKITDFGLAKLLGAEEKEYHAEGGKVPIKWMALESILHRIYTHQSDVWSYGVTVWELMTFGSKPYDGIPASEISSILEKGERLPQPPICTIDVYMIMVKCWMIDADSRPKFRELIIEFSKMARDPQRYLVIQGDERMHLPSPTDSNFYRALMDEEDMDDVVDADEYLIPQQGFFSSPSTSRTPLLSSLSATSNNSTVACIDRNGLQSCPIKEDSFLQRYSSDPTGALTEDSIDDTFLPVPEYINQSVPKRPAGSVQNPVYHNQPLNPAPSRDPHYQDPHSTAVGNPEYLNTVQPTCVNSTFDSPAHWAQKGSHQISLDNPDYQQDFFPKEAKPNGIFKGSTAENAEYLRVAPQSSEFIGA

As for `CC(C)(C)OC(=O)CC[C@@]1(C(=O)NCCN2CCOCC2)N=C(c2ccc(OCCCO)cc2)O[C@@H]1c1ccccc1N=[N+]=[N-]`, the composite z-score in assay [1] was 0.739; in [2], 1.04; in [3], 1.21; in [5], 1.1; in [6], 0.0778; in assay [7] it was 0.0224. Besides, the composite z-score in assay [8] was 1.06; in assay [9] it was 0.0741; in assay [10], 1.24; in assay [11] it was 1.32; in [13], 0.609; in [14], 0.147. In addition, the composite z-score in assay [15] came to 0.0196; in [16], 0.108; in assay [17], 0.171; in assay [18], 0.991; in [19], 0.694; in assay [20] it was 0.783. The z-score in [4] was -0.744 (inactive); in assay [12] it was -0.291.

Regarding `COc1ccc(C#Cc2ccc3c(c2)[C@]2(C(=O)N3)[C@H](c3ccccc3OCCO)N3[C@H](c4ccccc4)[C@H](c4ccccc4)OC(=O)[C@H]3[C@@H]2C(=O)O)cc1`, the composite z-score in assay [1] stood at 1.26; in [2], 0.734; in assay [3], 0.142; in assay [5] it was 1.4; in [6] it was 1.21; in assay [7], 0.319. Moreover, the composite z-score in assay [8] amounted to 0.98; in [9], 0.126; in assay [10], 0.54; in assay [11], 1.42; in [13] it was 0.186; in assay [14], 1.22. In addition, the composite z-score in assay [15] came out at 1.05; in assay [16] it was 0.0932; in assay [17], 0.0037; in assay [18] it was 1.52; in assay [19], 1.77; in assay [20], 1.67. Besides, the z-score is -2.14 (inactive) in assay [4] and -2.87 in assay [12].

Consider `C=CC[C@]12N=C(c3ccc(OCCCO)cc3)O[C@H]1c1ccccc1N(Cc1ccccc1)C2=O`, for which the composite z-score in assay [1] is 1.28; in assay [2], 1.21; in [3], 1.37; in [5], 0.706; in assay [6], 0.524; in [7] it was 0.112. Moreover, the composite z-score in assay [8] was 0.836; in assay [9] it was 0.378; in assay [10] it was 0.897; in assay [11], 0.0023; in [13] it was 0.192; in assay [14] it was -0.162. Further, the composite z-score is 0.438 in [15]; 0.0032 in assay [16]; -0.0146 in [17]; 0.472 in assay [18]; 1.9 in assay [19]; 1.51 in assay [20]. Further, the z-score in assay [4] was -0.415 (inactive); in assay [12], -2.57.

Take `O=C1OCCC/C=C\[C@H]2OC34C=CCN(Cn5nnc6ccccc65)C(=O)[C@H]3N(CCO)C(=O)[C@@H]4C12` (stereo not given in full): the composite z-score in [1] is 1.31; in assay [2], -0.316; in assay [3], 0.292; in [5] it was -0.468; in assay [6], -0.963; in assay [7], -0.898. Moreover, the composite z-score in assay [8] is -1.41; in [9], -1.14; in assay [10] it was -0.171; in assay [11], -0.249; in [13], -1.84; in assay [14], -0.173. For the same molecule, the composite z-score in assay [15] is 0.963; in assay [16], -0.187; in assay [17], 0.022; in assay [18], 0.235; in assay [19], -0.482; in assay [20], -0.601. In addition, the z-score in assay [4] was -1.48 (inactive); in assay [12], -0.317.

On to `COCCn1c(C(=O)N2CCCC2)cc2c1C[C@H]1CN(C(=O)c3ccccc3)[C@@](Cc3ccc(F)cc3)(C(=O)OC)[C@@H]21`, for which the composite z-score in assay [1] is 1.17; in assay [2] it was 0.418; in [3], 0.43; in assay [5] it was -0.149; in assay [6], 1.31; in assay [7], 0.291. Further, the composite z-score in assay [8] was 0.664; in [9], 0.131; in assay [10], 0.593; in assay [11] it was 1.43; in assay [13], -0.0638; in assay [14], 2.41. Further, the composite z-score is 0.954 in [15]; 0.402 in [16]; 0.636 in assay [17]; -0.489 in assay [18]; 2.88 in assay [19]; 0.476 in assay [20]. The z-score in assay [4] was -0.604 (inactive); in [12], -1.42.
